# Compound activity deposited in PubChem by several laboratories.
# The list is not random: actives were taken first. Their share in the collection is about 13%.
# WT yeast gro inh: growth inhibition of WT yeast, mitochondrial fusion screen | 2.1% of 190,000 active | inhibition, % at 10 µM | mitochondrial fusion phenotypic screen, WT strain; in the data active = inhibition above about 58%; tested in S. cerevisiae
# RAM inhibit: inhibitors of the yeast RAM network; S. cerevisiae dse1pr::URA3 reporter, 5-FOA growth OD615, 2 d; analog-sensitive cbk1-as2 kinase mutant strain; inhibition, % at 50 µM; 1.8% of 190,000 active; AID 868;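 active = inhibition above a set limit, 3 SD over mean compound inhibition, cut at about 8.4% in these data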;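 note: 0% = DMSO-only wells with no growth and 100% = 10 µM 1-NA-PP1 full growth; inhibition rescues growth on 5-FOA so higher OD means more RAM inhibition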
# L major viab: inhibitors of Leishmania major promastigote growth; Leishmania major promastigotes, resazurin fluorescence viability; inhibition, % at 10 µM; 9% of 200,000 active; AID 1063; in the data active = inhibition above about 50%;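 note: promastigotes grown with compound for 44 hours at 28 °C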
# CHOP inhibitor: blocks CHOP induction under ER stress; CHO-K1 CHOP-promoter luciferase, tunicamycin-induced, 15-18 h; 3.8% of 220,000 active; inhibition, % at 10 µM;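 active = compounds that reduced the stress-induced luciferase reporter signal by more than about 70% of percent inhibition, limit read from the data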;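 note: 0% = tunicamycin plus vehicle and 100% = wells without tunicamycin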
# * = called active by the depositor; x = no result shown.
SMILES,WT yeast gro inh,RAM inhibit,L major viab,CHOP inhibitor
Cc1cc(N2CCN(C)CC2)ccc1NC(=O)c1c2c(nc3ccccc13)CCN(Cc1ccccc1)C2,3,2,100*,-40
CCC(=O)c1ccc(OCC(O)CN2CCN(c3ccc(F)cc3)CC2)cc1 (stereo not given),8,2,-4,34
CC(/C=C1\SC(=O)N(CC(=O)Nc2cccc(O)c2)C1=O)=C\c1ccccc1,52,1,21,95*
Cc1ccccc1-n1ncc(C(C)NC(=O)c2ccco2)c1C (stereo not given),3,1,2,-9
Cc1cc2ncn(CCC(=O)NC(C)(C)C)c2cc1C,-6,0,2,12
O=C(O)/C=C/C(=O)NNC(=O)c1cccc(Br)c1,-19,1,-9,12
CCCN1C(=O)/C(=C/c2c(NCCCOC(C)C)nc3c(C)cccn3c2=O)SC1=S,-5,9.4*,-7,34
Cn1c(N/N=C/c2cc3ccccc3nc2Cl)nc2ccccc21,69*,4,11,-1
COc1cc(C2Oc3ccccc3C=C2[N+](=O)[O-])cc(OC)c1OC (stereo not given),x,x,x,-143
CC(=NCc1cccc(Cl)c1)c1nc(-c2ccco2)oc1O,21,5,26,-30
O=C(CCn1cnc2ccccc2c1=O)Nc1nc(-c2ccc(Br)cc2)cs1,4,3,-6,50
CC1CCC(C(=O)c2c(O)c3ccccc3oc2=O)CC1 (stereo not given),12,6,99*,66
CCN1CCCC1CN(Cc1cc2ccc(C)cc2[nH]c1=O)C(=S)Nc1ccc(F)cc1 (stereo not given),0,0,46,-9
O=c1[nH]c(CSc2ncnc3sccc23)nc2cc(C(F)(F)F)ccc12,x,x,x,89*
Fc1cccc(NC(=S)N2CCCCC2)c1,12,0,14,12
CC(C)(C)OC(=O)N/N=C\c1ccc([N+](=O)[O-])s1,73,-2,80*,-7
CCCSc1ccc(C(=O)Nc2ccc(Cl)cc2)cn1,2,2,-3,40
CC(C)NC(=O)c1ccccc1NC(=O)CN(c1ccc2c(c1)OCO2)S(C)(=O)=O,-9,0,-2,7
Cc1ccnc(N=Cc2c(O)ccc3oc4c(c23)CCCC4)c1,-4,0,90*,13
O=C(CCCN1C(=O)/C(=C\c2cccs2)SC1=S)NNC(=O)c1cccnc1,-8,4,-6,28
COc1ccc(CCNC(=O)c2cc(C(=O)c3cc(Cl)ccc3O)cn(CCc3ccc(OC)cc3)c2=O)cc1,21,2,99*,7
O=C(O)c1ccccc1NS(=O)(=O)c1cccc(C(F)(F)F)c1,2,1,-1,1
COCCn1c(SCC(=O)N(C(C)C)C(C)C)nnc1-c1cc2ccccc2cc1O,-4,0,16,58
CCOc1ccccc1CNC(=O)c1cc2oc3ccccc3c2n1CC,24,8,97*,34
Cc1noc(C)c1COc1ccc(C(=O)OCC(=O)Nc2cccc(S(=O)(=O)N3CCOCC3)c2)cc1,-6,8,3,-1
SMILES,WT yeast gro inh,RAM inhibit,L major viab,CHOP inhibitor
Cn1c(=O)c2c(nc(N/N=C/c3ccc(OC(=O)c4ccco4)cc3)n2Cc2ccccc2)n(C)c1=O,37,7,61*,22
CC(=O)Oc1c(S(=O)(=O)c2ccc(C)cc2)c(C)nn1C(C)(C)C,-14,1,-12,50
N#Cc1cccc(C(c2nnnn2CCc2ccccc2)N2CCN(C3CCCCC3)CC2)c1 (stereo not given),-2,0,81*,1
Clc1ccc(-c2nnc(CNC3CC3)o2)cc1,-7,0,-8,8
O=C(/C=C1\SC(=O)N(CC(=O)Nc2ccc(F)cc2)C1=O)Nc1ccc(Cl)cc1,-1,8,52*,-22
CCOc1ccc2nc(Cl)c(C3CC(c4ccco4)=NN3S(=O)(=O)c3ccccc3)cc2c1 (stereo not given),1,3,100*,-11
CCn1cc(C(=O)NCCc2ccccc2)c(=O)c2cc(F)c(N3CCN(C)CC3)cc21,62*,2,97*,-1
Oc1ccc(/C=N/Nc2ccnc3cc(Cl)ccc23)c(O)c1,x,x,x,90*
O=C(Nc1ccc(-c2nc3ccccc3[nH]2)cc1)C1CCCO1 (stereo not given),69*,2,6,17
Cn1cc([N+](=O)[O-])c(C(=O)NCc2cc3cc(Cl)ccc3[nH]2)n1,16,0,20,35
Cc1nc(Oc2ccc(S(=O)(=O)N3CCOCC3)cc2Cl)c2c3c(sc2n1)CCCC3,-15,5,23,35
C/C=C/c1ccc(OCCCNC2CCCC2)c(OC)c1,x,1,100*,56
